Test results from PubChem BioAssay AID1835 (Johns Hopkins Ion Channel Center, 2009).
About 750 (31%) of roughly 2,400 compounds were called active.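 The calls were made as follows: active = median signal gain over dofetilide-blocked control wells reaching their mean plus 3 SD, so readout 1 at least 0; inactive = the rest.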 Some of the results follow.

The molecules below were run against Voltage-gated inwardly rectifying potassium channel KCNH2 (Homo sapiens) (UniProt Q12809) (assay: modulators restoring hERG flux under dofetilide – cell-based, thallium flux, duplicate retest, dofetilide IC70, confirmation (AID 1835)). Details: hERG cell line, FluxOR thallium flux, dofetilide-blocked; at 10 µM; hits give high values.
Sequence of Voltage-gated inwardly rectifying potassium channel KCNH2 (Homo sapiens) (Q12809 whole entry, looked up): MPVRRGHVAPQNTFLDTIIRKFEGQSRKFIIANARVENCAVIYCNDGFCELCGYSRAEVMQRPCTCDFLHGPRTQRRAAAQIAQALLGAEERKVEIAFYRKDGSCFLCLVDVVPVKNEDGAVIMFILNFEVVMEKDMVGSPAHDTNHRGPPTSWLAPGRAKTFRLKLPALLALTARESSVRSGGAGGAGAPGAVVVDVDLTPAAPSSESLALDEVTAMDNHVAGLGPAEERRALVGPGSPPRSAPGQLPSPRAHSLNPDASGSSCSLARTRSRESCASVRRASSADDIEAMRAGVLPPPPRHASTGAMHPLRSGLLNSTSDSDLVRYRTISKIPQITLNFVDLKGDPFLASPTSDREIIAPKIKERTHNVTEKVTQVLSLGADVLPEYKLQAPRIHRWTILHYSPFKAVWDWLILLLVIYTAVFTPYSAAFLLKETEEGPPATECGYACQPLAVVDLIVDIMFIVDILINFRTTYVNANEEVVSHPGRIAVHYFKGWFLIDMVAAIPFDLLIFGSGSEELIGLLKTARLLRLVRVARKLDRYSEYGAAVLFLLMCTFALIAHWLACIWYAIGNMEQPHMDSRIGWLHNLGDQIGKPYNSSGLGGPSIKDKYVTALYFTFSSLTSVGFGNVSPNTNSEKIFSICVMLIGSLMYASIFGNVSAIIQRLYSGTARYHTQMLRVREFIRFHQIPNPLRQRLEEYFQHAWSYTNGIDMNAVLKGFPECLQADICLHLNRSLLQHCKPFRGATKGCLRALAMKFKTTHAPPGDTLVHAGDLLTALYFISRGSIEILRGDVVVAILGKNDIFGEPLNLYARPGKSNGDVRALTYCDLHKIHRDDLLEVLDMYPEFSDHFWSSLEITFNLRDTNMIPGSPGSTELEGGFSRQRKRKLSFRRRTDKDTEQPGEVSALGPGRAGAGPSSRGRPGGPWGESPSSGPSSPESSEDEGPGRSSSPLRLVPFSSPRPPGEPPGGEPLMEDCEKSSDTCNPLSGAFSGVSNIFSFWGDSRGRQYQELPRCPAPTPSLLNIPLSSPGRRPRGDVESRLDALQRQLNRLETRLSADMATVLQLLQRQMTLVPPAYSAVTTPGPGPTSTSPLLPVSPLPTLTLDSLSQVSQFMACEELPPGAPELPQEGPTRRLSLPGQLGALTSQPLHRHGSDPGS

Row | SMILES | activity increase over dofetilide control, less the hit threshold
1 | O=c1c2ccccc2nc(-c2ccc(Cl)c(Cl)c2)n1O | 36% (active)
2 | Cc1ccc(OCc2ccoc2C(=O)O)cc1C | 11% (active)
3 | CC1(OC(=O)c2ccc(Cl)nc2)C(=O)C=C2C=C(c3ccc(C#N)cc3)OC=C2C1=O (centres undefined) | -3% (inactive)
4 | C/C(N)=C(/C#N)C(=O)COC(=O)C1CCC(C(C)(C)C)CC1 (centres undefined) | -7% (inactive)
5 | Cc1ccc(/C(O)=C2\C(=O)C(=O)N(Cc3cccnc3)C2c2ccccc2[N+](=O)[O-])cc1 (centres undefined) | -26% (inactive)
6 | O=C(NC(=S)Nc1ccccc1N1CCCC1)c1cccs1 | 0% (inactive)
7 | CCCCn1c(-c2csc(C(C)C)c2)n[nH]c1=S | 8% (active)
8 | O=S(=O)(Nc1ccc(Cc2ccncc2)cc1)c1ccc(Cl)c(Cl)c1 | -6% (inactive)
9 | O=S(=O)(NC(=S)NC1CCCCC1)c1ccc(Cl)cc1 | 10% (active)
10 | CCN(CC(=O)Nc1c(F)cccc1F)C(=O)c1ccc(Cl)c(S(=O)(=O)N2CCCCC2)c1 | -19% (inactive)
11 | Nn1c(SCC(=O)Nc2ccc(OC(F)F)cc2)nnc1-c1ccco1 | -12% (inactive)
12 | N=C1C(=O)OCC1c1cc(Cl)ccc1NC(=O)Nc1ccccc1 (centres undefined) | -9% (inactive)
13 | O=C(CCC(=O)N1CCN(S(=O)(=O)c2ccccc2)CC1)c1cccs1 | -14% (inactive)
14 | O=C(/C=C/c1ccccc1)Nc1ccc(C(=O)N2CCCCC2)cc1 | -14% (inactive)
15 | CCOC(=O)C(=CNc1cc(C)ccc1[N+](=O)[O-])C(=O)OCC | -17% (inactive)
16 | COc1ccc(OC)c(NC(=S)NC(=O)c2ccc(Br)o2)c1 | 0% (active)
17 | CCc1ccc(/C=C/C(=O)C2C(=O)c3ccccc3C2=O)cc1 | 49% (active)
18 | N=C1SCC(=O)N1c1ncc(Cc2ccccc2Cl)s1 | -9% (inactive)
19 | CC(C)(C)c1csc(NC(=O)C2=COCCO2)n1 | -17% (inactive)
20 | CC(C)CC(=O)Nc1ccc2c3c(cccc13)CC2 | -3% (inactive)
21 | COc1cccc(C=Nc2cc(C)cc(C)c2)c1O | 3% (active)
22 | O=C(NC(=S)Nc1nc2c(s1)CCCC2)c1ccc(C(=O)c2ccccc2)cc1 | -3% (inactive)

Row | SMILES | activity increase over dofetilide control, less the hit threshold
23 | CCC(C)Sc1nc2c([nH]c3ccccc32)c(=O)n1C (centres undefined) | -5% (inactive)
24 | O=C(CSc1ccccc1)N1CCN(S(=O)(=O)c2cccs2)CC1 | -10% (inactive)
25 | CCOC(=O)C1=C(N)Oc2cc(O)ccc2C1c1cccnc1 (centres undefined) | -12% (inactive)
26 | Cc1cc(C(=O)NP(=O)(N2CCOCC2)N2CCOCC2)c(C)n1-c1ccc(Br)cc1 | -13% (inactive)
27 | O=C(NC(=S)Nc1ccccn1)c1cc(-c2ccccc2)nc2ccccc12 | 1% (active)
28 | Cc1cccc(C(=O)NNC(=S)NC(=O)c2ccccc2)c1 | -20% (inactive)
29 | CCn1c(=O)c(-[n+]2ccccc2)c(O)c2ccccc21 | -15% (inactive)
30 | Cc1[nH]n(-c2ccc(Cl)cc2)c(=O)c1/C=N/c1nnc(-c2ccccc2)s1 | 106% (active)
31 | COC(=O)c1c(NS(=O)(=O)c2ccc3ccccc3c2)sc2c1CCCC2 | 29% (active)
32 | CCN(CCCn1c(=S)[nH]c2ncccc2c1=O)c1ccccc1 | -2% (inactive)
33 | COc1cc(/C=N/n2cnc3scc(-c4cccs4)c3c2=O)cc(OC)c1OC | -5% (inactive)
34 | CC(C)c1ccc2c(c1)c(SC(C)(C)C)c(CC(C)(C)C(=O)O)n2Cc1ccc(Cl)cc1 | -9% (inactive)
35 | Nc1ccc(Cl)c(NC(=O)c2cccs2)c1 | -11% (inactive)
36 | O=C(CN1C(=O)COc2ccccc21)NNC(=O)Nc1ccccc1F | -22% (inactive)
37 | CCN(C(=S)NC(=O)c1ccccc1Br)C1CCCCC1 | 80% (active)
38 | O=c1ccc(N=Nc2ccccc2)ccc1O | 68% (active)
39 | Cc1c(Cl)c([N+](=O)[O-])nn1CC(=O)NCC(C)C | -20% (inactive)
40 | CC1CCC(N2CCN(C(=O)c3ccccc3F)CC2)CC1 (centres undefined) | -6% (inactive)
41 | Cc1nn(CCC#N)c2nc(-c3ccccc3)cc(C(F)(F)F)c12 | -11% (inactive)
42 | COc1ccc(-c2cc(C(F)(F)F)nc(N3CCCCC3)n2)cc1OC | -19% (inactive)
43 | Cc1ccc(S(=O)(=O)N2C(=O)/C(=C3\SC(=S)NC3=O)c3ccccc32)cc1 | -6% (inactive)
44 | COc1ccc(C(=O)O/N=C(\N)c2ccccn2)cc1[N+](=O)[O-] | -11% (inactive)

Row | SMILES | activity increase over dofetilide control, less the hit threshold
45 | CCOc1ccc(Nc2ccc([N+](=O)[O-])c3nonc23)cc1 | -6% (inactive)
46 | Cc1ccc2c(c1)C1CN(C)CCC1N2C(=S)NC(=O)c1ccc(Br)cc1 (centres undefined) | -26% (inactive)
47 | C=C(C)CNC(=S)NN=C1c2ccccc2-c2ccccc21 | 15% (active)
48 | O=C(CN1CCCCCC1)Nc1ccc(Oc2ccccc2)cc1 | -10% (inactive)
49 | COc1cccc(CCNS(=O)(=O)CCNC(=O)c2cccc(OC)c2)c1 | -15% (inactive)
50 | Cc1ccccc1Cn1c(O)c(N=NC(=S)Nc2ccccc2F)c2ccccc21 | 6% (active)
51 | Cn1nnnc1Sc1ncnc2scc(-c3ccc(F)cc3)c12 | -12% (inactive)
52 | CC1CCCN(C(=O)COC(=O)c2cc(-c3cccs3)nn2-c2ccccc2)C1 (centres undefined) | -29% (inactive)
53 | CCOc1ccc(C(=O)N(CN2CCCC2=O)c2ccc(C)cc2)cc1 | 10% (active)
54 | CN(C)/C(=N\S(=O)(=O)c1ccccc1)c1ccc(F)cc1 | -9% (inactive)
55 | Cn1c(=O)c2c(ncn2CC(=O)OCc2ccccc2)n(C)c1=O | -11% (inactive)
56 | O=S(=O)(Nc1ccc(O)c2ccccc12)c1ccc(F)cc1 | -58% (inactive)
57 | Cc1cccc(NC(=O)CN2C(=O)S/C(=C\c3cccn3-c3cccc(C(=O)O)c3)C2=O)c1 | 7% (active)
58 | Cc1ccc(/C=C2/C(=N)N3N=C(CC(=O)N4CCCC4)SC3=NC2=O)cc1 | -2% (inactive)
59 | CCCCN1C(=O)/C(=C2/Sc3ccc(Cl)cc3N2CC)SC1=S | 42% (active)
60 | COc1ccc(NC(=O)CSCC(=O)Oc2c(OC)cccc2OC)cc1 | -26% (inactive)
61 | CCOC(=O)c1ccc(NC(=O)Cn2nnc(-c3ccccc3)n2)cc1 | -19% (inactive)
62 | CN(C)c1oc(-c2ccccc2)nc1C#N | -17% (inactive)
63 | COc1ccccc1NC(=O)C(=O)NNC(=O)c1ccco1 | 35% (active)
64 | CCOC(=O)c1cnc(-n2nc(C)cc2C)nc1Nc1cccc(C(=O)O)c1 | -2% (inactive)
